Source: PubChem BioAssay (EPA / NIEHS)
Calls of active or inactive are those of the source. How the source made its calls: active means hit-call score of the fitted dose curve at least 0.9, where 1 is the maximum; inactive means score below 0.9.

Read-out: not listed separately
Experiment: BSK_KF3CT_SRB: Viability Assessment in the BioMAP Diversity Plus: KF3CT Assay (AID 2283069);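 further: total protein by sulforhodamine B staining as a cytotoxicity measure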
Details: primary human keratinocytes with fibroblasts
Method in brief: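 Cytotoxicity was gauged by SRB staining (0.1% SRB, 10% TCA fixation, 560 nm) of parallel cultures at 24 h. The cells were primary human skin keratinocytes co-cultured with fibroblasts, and activity was fitted in both directions against DMSO.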

Structure (SMILES)	outcome	AC50
O=C1C(Cl)=C(Cl)C(=O)C(Cl)=C1Cl	inactive	
N#CCCCCC#N	inactive	
CC(C)(c1cc(Cl)c(O)c(Cl)c1)c1cc(Cl)c(O)c(Cl)c1		5.15 µM (active)
COCC(=O)N(c1c(C)cccc1C)N1CCOC1=O	inactive	
CC(C)CCCCCCCOP(=O)(Oc1ccccc1)Oc1ccccc1		25.7 µM (active)
C=CCN(CC=C)C(=O)C(Cl)Cl	inactive	
c1ccc(Nc2ccc3ccccc3c2)cc1		36.9 µM (active)
Cc1ccc(OP(=O)(Oc2ccc(C)cc2)Oc2ccc(C)cc2)cc1 (tested in a mixture with another compound)	inactive	
O=S(=O)(c1ccccc1)c1ccccc1	inactive	
CC(=O)/C=C/c1ccccc1	inactive	

Read-out: Interleukin-1 alpha (IL1a), IL1A (gene 3552)
Experiment: BSK_KF3CT_IL1a: BioMAP Diversity Plus: KF3CT Assay for Interleukin-1 alpha (IL1a) Biomarker Activity (AID 2283070)
Details: primary human keratinocytes with fibroblasts; actives raise or lower the signal
Method in brief: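 IL-1a was detected by ELISA 24 h after chemical treatment of a co-culture of human skin keratinocytes and foreskin fibroblasts. Gain or loss of signal was fitted against the DMSO baseline.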

Structure (SMILES)	AC50	outcome
O=C1C(Cl)=C(Cl)C(=O)C(Cl)=C1Cl	20.1 µM (active)	
N#CCCCCC#N		inactive
CC(C)(c1cc(Cl)c(O)c(Cl)c1)c1cc(Cl)c(O)c(Cl)c1	9.44 µM (active)	
COCC(=O)N(c1c(C)cccc1C)N1CCOC1=O		inactive
CC(C)CCCCCCCOP(=O)(Oc1ccccc1)Oc1ccccc1	11.3 µM (active)	
C=CCN(CC=C)C(=O)C(Cl)Cl		inactive
c1ccc(Nc2ccc3ccccc3c2)cc1	24.2 µM (active)	
Cc1ccc(OP(=O)(Oc2ccc(C)cc2)Oc2ccc(C)cc2)cc1 (tested in a mixture with another compound)		inactive
O=S(=O)(c1ccccc1)c1ccccc1		inactive
CC(=O)/C=C/c1ccccc1		inactive

Read-out: TIMP metallopeptidase inhibitor 2 (TIMP2), TIMP2 (gene 7077)
Experiment: BSK_KF3CT_TIMP2: BioMAP Diversity Plus: KF3CT Assay for TIMP metallopeptidase inhibitor 2 (TIMP2) Biomarker Activity (AID 2283071)
Details: primary human keratinocytes with fibroblasts; actives raise or lower the signal
Method in brief: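 ELISA readout of TIMP-2 in keratinocyte plus foreskin fibroblast co-cultures (human skin primary cells), 24 h post-dose. Gain or loss of signal fitted relative to DMSO.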

Structure (SMILES)	AC50	outcome
O=C1C(Cl)=C(Cl)C(=O)C(Cl)=C1Cl	12.1 µM (active)	
N#CCCCCC#N		inactive
CC(C)(c1cc(Cl)c(O)c(Cl)c1)c1cc(Cl)c(O)c(Cl)c1	5.51 µM (active)	
COCC(=O)N(c1c(C)cccc1C)N1CCOC1=O		inactive
CC(C)CCCCCCCOP(=O)(Oc1ccccc1)Oc1ccccc1	16.1 µM (active)	
C=CCN(CC=C)C(=O)C(Cl)Cl		inactive
c1ccc(Nc2ccc3ccccc3c2)cc1	15.8 µM (active)	
Cc1ccc(OP(=O)(Oc2ccc(C)cc2)Oc2ccc(C)cc2)cc1 (tested in a mixture with another compound)	5.39 µM (active)	
O=S(=O)(c1ccccc1)c1ccccc1		inactive
CC(=O)/C=C/c1ccccc1		inactive

Read-out: Transforming growth factor beta 1 (TGFb1), TGFB1 (gene 7040)
Experiment: BSK_KF3CT_TGFb1: BioMAP Diversity Plus: KF3CT Assay for Transforming growth factor beta 1 (TGFb1) Biomarker Activity (AID 2283072)
Details: primary human keratinocytes with fibroblasts; actives raise or lower the signal
Method in brief: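 Read-out: ELISA for TGF-b1 in keratinocyte/foreskin fibroblast human skin co-culture, 24 h after dosing; bidirectional curve fit vs DMSO baseline; gain or loss of signal scored.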

Structure (SMILES)	AC50	outcome
O=C1C(Cl)=C(Cl)C(=O)C(Cl)=C1Cl	20 µM (active)	
N#CCCCCC#N		inactive
CC(C)(c1cc(Cl)c(O)c(Cl)c1)c1cc(Cl)c(O)c(Cl)c1	5.27 µM (active)	
COCC(=O)N(c1c(C)cccc1C)N1CCOC1=O		inactive
CC(C)CCCCCCCOP(=O)(Oc1ccccc1)Oc1ccccc1	20 µM (active)	
C=CCN(CC=C)C(=O)C(Cl)Cl		inactive
c1ccc(Nc2ccc3ccccc3c2)cc1	26.6 µM (active)	
Cc1ccc(OP(=O)(Oc2ccc(C)cc2)Oc2ccc(C)cc2)cc1 (tested in a mixture with another compound)	4.81 µM (active)	
O=S(=O)(c1ccccc1)c1ccccc1		inactive
CC(=O)/C=C/c1ccccc1		inactive

Read-out: C-C motif chemokine 2 (Homo sapiens) (UniProt P13500)
Experiment: BSK_KF3CT_MCP1: BioMAP Diversity Plus: KF3CT Assay for Monocyte Chemoattractant Protein 1 (MCP1/CCL2) Biomarker Activity (AID 2283073)
Details: primary human keratinocytes with fibroblasts; actives raise or lower the signal
Method in brief: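 Keratinocytes and foreskin fibroblasts were co-cultured, dosed with chemical, and sampled 24 h later. MCP-1 was quantified by ELISA, and the endpoint was analyzed with bidirectional fitting using DMSO as negative control.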

Structure (SMILES)	AC50	outcome
O=C1C(Cl)=C(Cl)C(=O)C(Cl)=C1Cl	10.1 µM (active)	
N#CCCCCC#N		inactive
CC(C)(c1cc(Cl)c(O)c(Cl)c1)c1cc(Cl)c(O)c(Cl)c1	10 µM (active)	
COCC(=O)N(c1c(C)cccc1C)N1CCOC1=O		inactive
CC(C)CCCCCCCOP(=O)(Oc1ccccc1)Oc1ccccc1	31.4 µM (active)	
C=CCN(CC=C)C(=O)C(Cl)Cl		inactive
c1ccc(Nc2ccc3ccccc3c2)cc1	30.9 µM (active)	
Cc1ccc(OP(=O)(Oc2ccc(C)cc2)Oc2ccc(C)cc2)cc1 (tested in a mixture with another compound)		inactive
O=S(=O)(c1ccccc1)c1ccccc1		inactive
CC(=O)/C=C/c1ccccc1		inactive

Read-out: urokinase plasminogen activator (uPA), PLAU (gene 5328)
Experiment: BSK_KF3CT_uPA: BioMAP Diversity Plus: KF3CT Assay for urokinase plasminogen activator (uPA) Biomarker Activity (AID 2283075)
Details: primary human keratinocytes with fibroblasts; actives raise or lower the signal
Method in brief: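 ELISA read-out of uPA 24 h after dosing human skin keratinocytes co-cultured with foreskin fibroblasts. Signal change fitted both ways relative to DMSO; sulforhodamine B on parallel cultures marks overt cytotoxicity.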

Structure (SMILES)	AC50	outcome
O=C1C(Cl)=C(Cl)C(=O)C(Cl)=C1Cl	28.5 µM (active)	
N#CCCCCC#N		inactive
CC(C)(c1cc(Cl)c(O)c(Cl)c1)c1cc(Cl)c(O)c(Cl)c1	9.27 µM (active)	
COCC(=O)N(c1c(C)cccc1C)N1CCOC1=O		inactive
CC(C)CCCCCCCOP(=O)(Oc1ccccc1)Oc1ccccc1	20 µM (active)	
C=CCN(CC=C)C(=O)C(Cl)Cl		inactive
c1ccc(Nc2ccc3ccccc3c2)cc1	30.7 µM (active)	
Cc1ccc(OP(=O)(Oc2ccc(C)cc2)Oc2ccc(C)cc2)cc1 (tested in a mixture with another compound)		inactive
O=S(=O)(c1ccccc1)c1ccccc1		inactive
CC(=O)/C=C/c1ccccc1		inactive

Read-out: CD40, CD40 (gene 958)
Experiment: BSK_LPS_CD40: BioMAP Diversity Plus: LPS Assay for CD40 Biomarker Activity (AID 2283076)
Details: primary human HUVEC with PBMC; actives raise or lower the signal
Method in brief: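 CD40 signal, measured by ELISA, is fitted in both directions relative to DMSO vehicle. The system is an LPS-driven human vascular primary co-culture of endothelial cells and PBMC, sampled 24 h after compound addition.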

Structure (SMILES)	AC50	outcome
O=C1C(Cl)=C(Cl)C(=O)C(Cl)=C1Cl	15.1 µM (active)	
N#CCCCCC#N		inactive
CC(C)(c1cc(Cl)c(O)c(Cl)c1)c1cc(Cl)c(O)c(Cl)c1	17.3 µM (active)	
COCC(=O)N(c1c(C)cccc1C)N1CCOC1=O		inactive
CC(C)CCCCCCCOP(=O)(Oc1ccccc1)Oc1ccccc1	11.3 µM (active)	
C=CCN(CC=C)C(=O)C(Cl)Cl		inactive
c1ccc(Nc2ccc3ccccc3c2)cc1		inactive
Cc1ccc(OP(=O)(Oc2ccc(C)cc2)Oc2ccc(C)cc2)cc1 (tested in a mixture with another compound)	7.66 µM (active)	
O=S(=O)(c1ccccc1)c1ccccc1		inactive
CC(=O)/C=C/c1ccccc1	20 µM (active)	
